High-throughput results from PubChem.
Cycloheximide cs – affects cycloheximide protein synthesis inhibition readout, counter-screen. max response, %. actives 12% (n = 300,000). cell reporter, cycloheximide protein synthesis inhibition counterscreen; in the data active means max response mostly above about 13%, no sharp cut-off; inactive means mostly below about 14%; further: read at 38.3 µM for the half of the compounds with a filed dose; 0% is about no effect
Pf growth 96h – P. falciparum growth inhibition at 96 hours. P. falciparum luciferase reporter growth, 96 h. Potency, µM (doses to about 28.7 µM), for the others: top-dose activity change, negative = inhibition, usual class: inhibitors. actives 6.9% (n = 320,000); further: potency means the concentration at half of the fitted maximal effect; on the % scale 0 is the no-effect control and ±100 the full control effect
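96 h incubation, 37 C, 5% CO2, of luciferase-reporter P. falciparum-infected RBCs (2% hematocrit, 0.05% parasitemia final) with test compounds; endpoint luminescence.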
Pf growth 48h – inhibits P. falciparum growth in the first generation, 48 h; P. falciparum luciferase growth in erythrocytes, 48 h; Potency, µM (top dose mostly 28.7 µM), for the others: at the top dose activity change, negative = inhibition, usual class: inhibitors; AID 504832; actives 5.9% (n = 310,000); further: potency means the concentration at half of the fitted maximal effect; on the % scale 0 is the no-effect control and ±100 the full control effect
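Cell-based growth assay: transgenic P. falciparum expressing firefly luciferase, cultured in red cells within RPMI 1640 containing 0.5% w/v Albumax, 24 mM bicarbonate and gentamycin. A drop in luciferase activity indicates inhibition.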
NS1 function inh – inhibitors of influenza NS1 protein function | Potency, µM (doses to about 46.1 µM), for inactives: at the top dose activity, positive = more growth | actives 0.4% (n = 270,000); calls by dose curve; further: potency means the concentration at half of the fitted maximal effect; actives are rising curves; nearly all actives have a fitted effect of over 50% in size
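S. cerevisiae expressing influenza A NS1, grown in glucose, washed, then diluted 1:100 into pH 6.0 -URA galactose medium with 23 nl compound. Growth recovery read as OD600; NS1-free strain serves as control.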
Shiga inhibitor – blocks Shiga toxin action in Vero cells; Vero cells, Shiga toxin protein synthesis inhibition reporter; inhibition, % at 38.7 µM; actives 9.2% (n = 290,000); in the data active means inhibition mostly above about 28%, no sharp cut-off; inactive means mostly below about 43%; further: 0% is about no effect
* hit, by the source's call; ? = inconclusive; . = no result shown; [ ] = remark or other dose. Shown are actives, neighbours in structure and some others; about 21% of the full set was active somewhere. Unless noted, the call rests on the fitted dose curve; in most records, active means well fitted inhibition curve with a large enough effect; inconclusive means small, poorly fitted or top-dose-only effect, or another doubt; inactive means no such curve, though single readings can be large or run the other way.

SMILES	Cycloheximide cs	Pf growth 96h	Pf growth 48h	NS1 function inh	Shiga inhibitor
COc1ccc(N(CC(=O)NCCc2ccc(OC)c(OC)c2)S(=O)(=O)c2c(C)noc2C)cc1	-11	11%	?	-9%	-9
COC(=O)c1ccc(N2CCN(C(C)=O)CC2)c(NC(=O)c2cccnc2)c1	-3	16%	15%	-6%	-11
CCN(CC)S(=O)(=O)c1cc(NC(=O)C(C)N2CCN(c3ccccn3)CC2)ccc1C (stereo not given)	2	3.7µM*	12µM*	.	11
O=C(CSc1ccc(-c2cccc([N+](=O)[O-])c2)nn1)N1CCCCC1	18	3%	?	.	30
NC(=O)c1ccc(NC(=O)CNC(=O)c2sc3ccccc3c2Cl)cc1	.	-13%	10%	.	.
CC(=O)Nc1ccc(S(=O)(=O)NCC(=O)OCC(=O)NC(=O)C2CCCCC2)cc1	21*	-20%	10%	5%	-13
Cc1ccc(NC2=Nc3ccccc3N3C2=Nc2c(c(C)nn2-c2ccccc2)C3c2ccc(O)c(O)c2)cc1 (stereo not given)	-2	?	?	?	-8
CCOc1ccccc1NC(=O)CSC1=C(C#N)C(c2ccco2)C(C(=O)Nc2nc3ccccc3s2)=C(C)N1 (stereo not given)	-7	?	9.3µM*	14%	-12
CC(=O)Nc1cc(C(=O)c2ccccc2)ccc1N1CCOCC1	-4	18%	7%	1%	-7
Cc1[nH]c2ccccc2c1/C=N/NC(=O)c1cccs1	51*	79%[1.15 µM]	22%	-1%	100
COc1ccccc1CC(=O)Nc1cccc(C(=O)NN2C(=O)c3ccccc3C2=O)c1	5	9.3µM*	-2%	-1%	-2
COc1cc2[nH]c(C(=O)N3CCN(c4ccccc4F)CC3)cc2c(OC)c1OC	-2	?	?	-12%	-2
CCOc1ccc(-c2nc(-c3cccs3)c(CC(=O)O)s2)cc1OC	24*	134%	41%	.	48
O=C(Cc1ccccc1)N/N=C/c1ccc2cccc(O)c2n1	32*	45%	-9%	-5%	38
Cc1cc(C)n2ncc(/C(N)=N/OC(=O)Nc3ccc(Cl)cc3)c2n1	20*	31%	6%	-1%	48
CCCCC(CC)CNC(=O)CN(C)S(=O)(=O)c1cccc2nsnc12 (stereo not given)	10	1%	?	-37%	53*
O=C(NCCN1CCOCC1)c1cc(-c2ccc(F)cc2)nc2ccccc12	.	-14%	?	.	.
O=C(CCSCc1cccc(F)c1)NCCc1ccccc1	12	0%	5%[0.00184 µM]	-37%	43
COc1cc(NC(=O)Cn2cnc(S(=O)(=O)N3CCOCC3)c2)cc(OC)c1OC	4	?	-4%	-1%	-6
CCn1ccc(C(=O)Nc2sc3c(c2C(=O)OC)CCC3)n1	10	12µM*	?	-18%	16
CC(C)[C@@]1(NC(=O)[C@@H]2C=C3c4cccc5[nH]cc(c45)C[C@H]3N(C)C2)O[C@@]2(O)[C@@H]3CCCN3C(=O)[C@H](Cc3ccccc3)N2C1=O	-2	2.3µM*	2.9µM*	?	-13
CCOc1cc2c(cc1OCC)-n1cccc1C(c1ccccc1F)NC2 (stereo not given)	2	?	8.3µM*	3%	-15
CN(C)/C=N/c1nc(-c2ccc3ccccc3c2)cs1	47*	156%	88%	-39%	61*
CCN(CC)CCCn1c2c(c(SCC(=O)Nc3nccs3)nc1=O)CCC2	.	-9%	-4%	.	.
O=C(Nc1cccnc1)c1cc(-c2cccc(Br)c2)nc2ccccc12	-2	1%	3.7µM*	-3%	-16
SMILES	Cycloheximide cs	Pf growth 96h	Pf growth 48h	NS1 function inh	Shiga inhibitor
CCOc1ccc(CN2CCN(Cc3cnc(-c4ccccc4)s3)CC2CCO)cc1 (stereo not given)	-1	?	?	3%	2
COc1ccc2c(c1)cc(C(=O)N[C@@H](CCSC)C(=O)N1CCC(C(=O)O)CC1)n2C	1	2%	13%	5%	-7
COc1ccccc1Nc1nc(-c2sc(NC(=O)c3ccco3)nc2C)cs1	-2	9.3µM*	12µM*	6%	12
CC(=O)SC1CC(=O)N(c2ccc(C(C)(C)C)cc2)C1=O (stereo not given)	4	36%	24%	6%	11
Cc1ccc(N(CC(O)COCc2ccco2)S(=O)(=O)c2ccc(C)cc2)cc1 (stereo not given)	2	?	42%	?	3
CCN(CC)CC#CCC(O)(c1ccccc1)C1CCCCC1 (stereo not given)	18	177%	15%	1%	19
Brc1ccc(-c2nnc(SCCC3OCCCO3)o2)cc1	42*	-17%	47%	-8%	59*
O=C1c2ccccc2C(=O)c2c1ccc(O)c2O	.	16%	-4%	.	.
CCN(CC)c1ccc(/C=C(/C#N)C(=O)NC(C)C)o1	26*	?	-10%	0%	60*
COc1ccccc1/C(O)=C(\C#N)c1nc2ccccc2[nH]1	9	-2%	47%	.	-5
CCOC(=O)Nc1ccc(C)cc1NC(=O)OCC	-1	?	-14%	-3%	-2
CC(C)(C)c1ccc(-c2nnc3sc(-c4ccncc4)nn23)cc1	14*	2%	?	-71%	34
Cc1ccc(CNC(=O)CN(C)S(=O)(=O)c2cccc3cccnc23)cc1	-2	?	.	-6%	4
CC(C)(C)c1ccc(OCCC(=O)Nc2cccc(S(=O)(=O)NC3=NCCCCC3)c2)cc1	.	?	12µM*	.	.
CN(C=O)CP(=O)(O)CN1CCCCC1	-2	242%	19%	4%	-2
Fc1ccccc1CCNCc1cccc(Cl)c1Cl	18*	127%	43%	-21%	27
OCCC1CN(Cc2cccc(F)c2F)CCN1CCc1ccccc1 (stereo not given)	-4	-12%	8%	-11%	.
O=C(N/N=C/c1cccc(OCc2ccccc2)c1)c1cccs1	30*	?	?	-47%	75*
Cn1c(/C=C/c2ccc(Cl)cc2Cl)c([N+](=O)[O-])c(=O)n(C)c1=O	-1	42%	4.7µM*	-2%	-4
COc1ccc(-n2c(SCC(=O)O)nc3sc4c(c3c2=O)CCCC4)cc1	-3	-4%	-4%	2%	3
c1ccc(-c2cn(-c3ccccc3)c3[n+]2CCCS3)cc1	-2	?	?	-1%	12
CSc1nc(O)c(C(c2cccc([N+](=O)[O-])c2)c2c(O)nc(SC)[nH]c2=O)c(=O)[nH]1	-1	-4%	-6%	?	-8
CCCc1nc([N+](=O)[O-])c(S(=O)(=O)c2ccccc2)n1CC(C)C	-3	12µM*	9.3µM*	-4%	-5
CCN(C(=O)COc1ccc(F)cc1Br)c1c(N)n(Cc2ccccc2)c(=O)[nH]c1=O	.	-17%	-11%	.	.
CCn1nc(C(=O)Nc2cccc3ccccc23)c(Cl)c1Cl	8	?	14%	-139%	10
CC1CCCC(C)N1CCCNC(=O)C(=O)Nc1ccc2nc3n(c(=O)c2c1)CCCCC3 (stereo not given)	-10	14%	4%	-4%	-7
O=C(Nc1ccccc1-c1ccccc1)NC1CC2CCCC(C1)N2Cc1ccc(F)cc1 (stereo not given)	5	34%	12µM*	-1%	-17
COc1cc(NC(=S)N2CCc3ccccc3C2)cc(OC)c1	9	?	-16%[5.75 µM]	.	39
